Among the data in PubChem BioAssay (NCI) are growth values, retold here.

About 83,000 compounds went through this panel and 20% of them were active in at least one assay; those are over-represented in the sample as a whole.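 Plates (96-well) were seeded with cells, treated with compound at one concentration, and incubated for 48 hours before percent growth was determined.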 A number with no mark means an inactive call. Calls of active or inactive are those of the source. Rule for the calls: active = growth percent below 10; inactive = the rest.

Test in all cases: NCI-60 one-dose screen, 48 h (100 = growth as untreated, 0 = no growth, -100 = all killed)
Conditions in all cases: 10 µM unless noted

The subject of assay [1] is DU-145 prostate.
Assay [2] has as its system K-562 leukemia.
Assay [3] deals with MALME-3M melanoma.
The subject of assay [4] is MDA-MB-231 breast.
The test system of assay [5] is RXF 393 renal.
Assay [6] deals with SF-268 CNS.
Assay [7] has as its system SF-295 CNS.
Assay [8] relates to SF-539 CNS.
Assay [9] relates to UACC-257 melanoma.
For assay [10], the system named is M14 melanoma.
For assay [11], the system named is HCT-15 colon.
The test system of assay [12] is HT29 colon.
Assay [13] concerns SNB-75 CNS.
For assay [14], the system named is SNB-19 CNS.
Assay [15] deals with U251 CNS.
The test system of assay [16] is PC-3 prostate.
The test system of assay [17] is SK-MEL-5 melanoma.
In assay [18] the test system is UACC-62 melanoma.
Assay [19] has as its system LOX IMVI melanoma.
For assay [20], the system named is SK-MEL-28 melanoma.

Turning to `Cn1cc(-c2csc(-c3cn(CCCN4CCOCC4)c4ccccc34)n2)c2cccnc21`, the growth is 97.9% in [1]; 26.2% in [2]; 108% in assay [3]; 76.5% in assay [4]; 65.7% in assay [5]; 91.7% in [6]. The growth in assay [7] was 79.5%; in assay [8], 89.4%; in assay [9], 89.3%; in [10], 83.6%; in assay [11], 55.5%; in assay [12], 32.9%. In addition, the growth was 82.6% in assay [13]; 90.8% in assay [14]; 64.3% in assay [15]; 68% in assay [16]; 64.6% in assay [17]; 92.5% in assay [18]. In addition, the values for the growth in assay [19] and in [20] were 79% and 88.6%, respectively.

In the case of `CNC(=O)c1cc(Oc2ccc3c(c2)sc2nc(-c4ccc(OC)cc4)cn23)ccn1`, the growth is 8.28% (active) in assay [1]; 33.8% in [2]; 68.3% in assay [3]; 62.2% in assay [4]; 45.7% in assay [5]; 80.1% in assay [6]. Besides, the growth in [7] is 14.1%; in [8] it was 83.6%; in assay [9] it was 46.5%; in assay [10], 57.9%; in assay [11] it was 52.7%; in assay [12] it was 65.6%. The growth in assay [13] is 76.8%; in [14] it was 79.8%; in assay [15], 81.8%; in [16] it was 58.3%; in assay [17], 20.3%; in [18], 40.2%. Further, the growth in [19] was 82.1%; in assay [20], 67.9%.

Turning to `CN(Cc1ccccc1)c1nc(Cl)c(C2CC(c3ccccc3)=NN2c2ccccc2)s1` (stereo not given), the growth is 102% in assay [1]; 79.9% in assay [2]; 90.3% in assay [3]; 101% in assay [4]; 101% in [5]; 86.6% in [6]. For the same molecule, the growth in assay [7] is 101%; in assay [8], 98.9%; in assay [9], 93%; in [10], 96.6%; in assay [11], 94.2%; in assay [12], 80.8%. Besides, the growth in [13] was 82.3%; in assay [14] it was 100%; in [15], 90.2%; in [16], 83.2%; in [17], 98.8%; in [18], 88.8%. For the same molecule, the growth in assay [19] is 88.4%; in assay [20], 98.2%.

For `Cc1nc2c(=O)nc3s/c(=C\c4ccco4)c(=O)n3c2nc1C`, the growth in [1] was 103%; in [2], 102%; in assay [3], 82.1%; in [4], 93.8%; in assay [5] it was 112%; in [6] it was 100%. Further, the growth in assay [7] was 91.2%; in assay [8], 90.3%; in [9], 96.1%; in assay [10], 93.7%; in assay [11] it was 106%; in assay [12] it was 100%. Further, the growth in assay [13] was 85.4%; in assay [14] it was 96.8%; in assay [15] it was 93.5%; in assay [16], 97.6%; in assay [17], 104%; in [18], 92.4%. In addition, the growth in assay [19] is 90.2%; in assay [20], 100%.

On to `CCCCNc1nnc2n(Cc3ccccc3)c(=O)c3c4c(sc3n12)CCCC4`, for which the growth in assay [1] is 38.3%; in assay [2], 41.2%; in [3] it was 40.3%; in assay [4], 54.9%; in assay [5], 63.2%; in [6], 63.6%. Moreover, the growth in assay [7] was 48.4%; in [8] it was 47.1%; in assay [9], 54.1%; in [10], 56.3%; in [11], 30.5%; in [12], 24.8%. Besides, the growth was 66.4% in assay [13]; 56.5% in [14]; 48.5% in assay [15]; 42.7% in [16]; 27.7% in assay [17]; 32.5% in assay [18]. Besides, the growth in assay [19] is 30.2%; in assay [20], 60.7%.

For the molecule `S=c1nc2oc(-c3ccccc3)c(-c3ccccc3)c2c(/N=C\c2ccco2)[nH]1`, the growth is 100% in assay [1]; 89.3% in assay [2]; 99.3% in [3]; 98.5% in assay [4]; 99.3% in [5]; 90.2% in [6]. Further, the growth in [7] is 94.3%; in [8], 95.8%; in [9], 105%; in assay [10], 103%; in assay [11], 85.6%; in [12] it was 98.3%. For the same molecule, the growth is 74.2% in [13]; 95.2% in assay [14]; 91.4% in [15]; 85.8% in [16]; 94.6% in assay [17]; 90.9% in [18]. In addition, the growth in [19] was 92.9%; in [20], 109%.

For `CCO/C=N/C1=C(C#N)C(c2ccc(F)cc2)c2sc3c(F)cccc3c2O1` (stereo not given), the growth is 62.4% in [1]; 23.5% in [2]; 57.6% in [3]; 51% in assay [4]; 33.3% in assay [5]; 50.3% in assay [6]. Moreover, the growth in assay [7] is 22%; in [8] it was 28.9%; in assay [9], 60.2%; in assay [10], 29.8%; in assay [11], 26%; in assay [12], 56.8%. Moreover, the growth is 13.4% in assay [13]; 33.2% in [14]; 26.6% in assay [15]; 47.9% in [16]; 35.5% in assay [17]; 15.2% in assay [18]. Also, the growth in assay [19] is 36%; in [20], 60.4%.

As for `Cc1nc2ccccc2c(/C=C/c2ccccc2)c1C(=O)/C=C/c1ccccc1`, the growth in [1] was 12.6%; in assay [2], 9.41% (active); in [3], 37.5%; in assay [4], 29.8%; in assay [5], 21.1%; in assay [6] it was 40.2%. Also, the growth is 45.8% in assay [7]; 8.18% (active) in assay [8]; 9.71% (active) in [9]; 22.5% in [10]; 1.8% (active) in assay [11]; 6.72% (active) in assay [12]. The growth in assay [13] was 19.7%; in assay [14], 47.7%; in [15] it was -25.3% (active); in assay [16], 35.1%; in [17] it was 45%; in assay [18], 29.8%. For the same molecule, the values for the growth in assay [19] and in [20] were -64.1% (active) and 24.2%, respectively.
